Bioassay records: PubChem, National Center for Advancing Translational Sciences (NCATS)
Rows were chosen to be rich in hits. Some 7.3% of all compounds tested hit in one or more screens of this group.
AmpC no deterg: qHTS Inhibitors of AmpC Beta-Lactamase (assay without detergent); P00811; actives 0.52% (n = 330,000); Potency, µM (highest dose often 57.1 µM), usual class: inhibitors; AmpC nitrocefin hydrolysis, absorbance 480 nm, 0.0001% Triton; further: nearly all actives have a fitted effect of over 20% in size
Target sequence (P00811 whole entry, looked up): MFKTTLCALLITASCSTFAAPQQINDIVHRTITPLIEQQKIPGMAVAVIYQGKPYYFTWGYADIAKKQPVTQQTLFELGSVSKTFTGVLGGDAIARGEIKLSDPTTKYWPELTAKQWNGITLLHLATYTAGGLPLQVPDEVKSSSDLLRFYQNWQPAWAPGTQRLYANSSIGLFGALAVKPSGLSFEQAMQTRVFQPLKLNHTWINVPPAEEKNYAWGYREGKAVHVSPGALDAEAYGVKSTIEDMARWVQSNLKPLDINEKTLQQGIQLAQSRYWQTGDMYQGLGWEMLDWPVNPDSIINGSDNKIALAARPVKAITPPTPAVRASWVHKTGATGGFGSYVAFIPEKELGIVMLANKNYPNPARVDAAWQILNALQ
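20 mM phosphate pH 7.0 + 0.01% (detergent screen) or 0.0001% Triton X-100; 5.3 nM AmpC reagent; cpd preinc 15 min RT; nitrocefin (800 uM stock) to start; A480 q20 s × 4 min; Activity was normalised to no-enzyme and no-compound control wells.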
AmpC detergent: qHTS Inhibitors of AmpC Beta-Lactamase (assay with detergent); P00811; AmpC hydrolysis of nitrocefin, absorbance 480 nm, 0.01% Triton; Potency, µM (titrated, usually from 114 µM), hits mostly inhibitors; actives 0.041% (n = 370,000); AID 485294, 2010; further: nearly all actives have a fitted effect of over 25% in size
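20 mM phosphate pH 7.0 + 0.01% (detergent screen) or 0.0001% Triton X-100; 5.3 nM AmpC reagent; cpd preinc 15 min RT; nitrocefin (800 uM stock) to start; A480 q20 s × 4 min; Activity was normalised to no-enzyme and no-compound control wells.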
HCV inh: qHTS Assay for Inhibitors of Hepatitis C Virus (HCV); Huh7.5.1 HCVcc-Cre infection, luciferase reporter, 44 h; Potency, µM (series often up to 41.8 µM), most hits filed as inhibitors; actives 3.4% (n = 340,000); AID 651820, 2012
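Luciferase read-out (15 sec integration) after a 15 min room-temperature substrate step quantifies HCVcc-Cre infection. Cells, 1,000 per well, had compound added 4 h post-plating, then virus at ~0.5 moi, and were cultured 44 h.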
HCMV inh: qHTS Assay for inhibitors of the human cytomegalovirus (HCMV) | HFF cells, HCMV-luciferase reporter, 72 h; active compounds read low | activity change, negative = inhibition, % at 57.5 µM | actives 4.5% (n = 410,000) | AID 1259415, 2018; in the data active means activity change below about -60%; inconclusive means no clear call, values can overlap the other calls; inactive means above about -39%
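Screen run at 2 compound doses on HFFs infected with reporter HCMV, MOI 1 PFU/cell. Luciferase activity from cell lysates at 72 h post infection gave inhibition relative to buffer-only and Salinomycin wells.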
FMDV inh: High Throughput Screening for Foot and Mouth Disease Virus Antivirals; FMDV antiviral cell-based qHTS; Potency, µM (titrated, usually from 57.9 µM), actives largely listed as inhibitors; actives 1.2% (n = 410,000); AID 1159524, 2015; calls by dose curve; tested in HEK293T cells; further: read-out not given here; nearly all actives have a fitted effect of over 45% in size
Each line names hits and unclear results; the compound was inactive in the other large screens; ! = not confirmed by another sample. Unless noted, the call rests on the fitted dose curve; in most records, active means well fitted curve in the direction sought with a large enough effect; inconclusive means small, poorly fitted or top-dose-only effect, or another doubt; inactive means no such curve, though single readings can be large; an effect the other way counts as inactive or inconclusive.

COc1ccc(OC)c(N(CCN2C(=O)c3ccccc3C2=O)C(=O)CCl)c1	HCMV inh -98, FMDV inh inconclusive (no result: AmpC no deterg, AmpC detergent, HCV inh)
CC1(C)CN(CCc2ccccc2)C(=O)[C@H]1CC(=O)Nc1ccccc1	none (no result: AmpC no deterg, AmpC detergent, HCV inh)
COC(=O)c1scc(C#N)c1N/N=C(\C#N)S(=O)(=O)c1ccc(Cl)cc1	HCV inh inconclusive, HCMV inh -97, FMDV inh 14µM
O=C(NCCC1=CCCCC1)c1cccc(S(=O)(=O)N2CCCCC2)c1	none
Cc1ccc(C(=O)CSc2nc(-c3ccccc3)ccc2C#N)cc1	none
COCC(=O)Nc1cc(C(=O)NC2Cc3ccccc3C2)cc2nc(-c3cccnc3)n(C)c12	none (no result: AmpC no deterg, AmpC detergent, HCV inh, HCMV inh)
COc1cc(C(C)=O)ccc1OCC(O)CN1CCN(c2cc(C)cc(C)c2)CC1 (stereo unspecified)	AmpC detergent inconclusive, HCV inh 13µM
Cc1cc2nc3n(c2cc1C)C(C)(C(=O)Nc1ccc2ccccc2c1)CCC3 (stereo unspecified)	none (no result: AmpC no deterg, AmpC detergent, HCV inh, FMDV inh)
CC1CCc2c(sc3ncnc(NCCN4CCOCC4)c23)C1 (stereo unspecified)	HCV inh inconclusive
CCCC(=O)Nc1ccc(C(=O)/C=C/c2ccc(SC)cc2)cc1	HCV inh 11µM
CCn1c(=NC(=O)CCS(=O)(=O)c2ccccc2)sc2cccc(OC)c21	HCMV inh -74, FMDV inh 20µM (no result: HCV inh)
CCc1nc(C)cc2c1sc1ccccc12	HCV inh inconclusive
C=CCOC(Cn1ccnc1)c1ccc(Cl)cc1Cl (stereo unspecified)	HCMV inh inconclusive, FMDV inh inconclusive
O=C(C1CCN(S(=O)(=O)c2ccccc2)CC1)N1CCc2ccccc21	none
Cn1c2ccccc2c(=O)c2cc(C#Cc3ccsc3)ccc21	none
COc1cc(C(=O)N2CCN(c3ncnc4sc(C)c(C)c34)CC2)cc(OC)c1OC	AmpC detergent inconclusive, HCV inh 5.62µM, HCMV inh -79.4, FMDV inh 11.2µM
CN(C)C/C=C/C(O)(c1ccccc1)c1ccccc1	none
O=C1c2ccccc2C(=O)N1CC1CCCO1 (stereo unspecified)	HCV inh inconclusive (no result: HCMV inh)
CN1CCc2c(sc3c2C(=O)NC(c2ccc(C(C)(C)C)cc2)N3)C1 (stereo unspecified)	none (no result: AmpC no deterg, HCV inh)
COc1ccc(Nc2nc(-c3ccccc3)nc3ccccc23)cc1S(=O)(=O)N1CCOCC1	HCV inh 22.4µM, HCMV inh -60.2, FMDV inh inconclusive
COc1ccc(S(=O)(=O)NCC(c2ccco2)N2CCc3ccccc3C2)cc1 (stereo unspecified)	HCMV inh -94.5
CC1CCCC(NC(=O)CN2CCN(S(=O)(=O)c3ccc(Br)s3)CC2)C1C (stereo unspecified)	FMDV inh inconclusive
COc1cc(OC)c(NC(=O)C2CCN(C(=O)c3sc4nc[nH]c(=O)c4c3C)CC2)cc1Cl	none (no result: AmpC no deterg, HCV inh)
CCCCNC(=O)C(c1ccc(OCC(=O)OC)c(C(=O)OC)c1)N(CCOC)C(=O)CCCCCN1C(=O)NC(c2ccc(-c3ccccc3)cc2)C(C(=O)OCc2ccccc2)=C1C (stereo unspecified)	HCMV inh -95 (no result: HCV inh, FMDV inh)
NC(Cc1ccc(F)cc1)c1csc(Nc2ccc(S(N)(=O)=O)cc2)n1 (stereo unspecified)	none (no result: AmpC no deterg, AmpC detergent, HCV inh)
Cc1cccc(NC(=O)C2CCN(S(=O)(=O)c3ccc4c(c3)OCCCO4)CC2)n1	HCV inh inconclusive, HCMV inh -79, FMDV inh inconclusive
CC(=O)c1ccc(-n2c(SCC(=O)c3c[nH]c4ccccc34)nc3ccccc3c2=O)cc1	HCV inh inconclusive, HCMV inh -88
CCOC(=O)c1sc2nc(C)nc(N3CCCCC3C)c2c1C (stereo unspecified)	AmpC detergent inconclusive, HCMV inh -73
CCN(CC)S(=O)(=O)c1cccc(-c2nnc(SCc3nc4ccccc4s3)o2)c1	HCV inh 7.08µM
COc1ccc(NC(=O)Cn2c(SCc3c(F)cccc3Cl)nc3ccncc32)cc1OC	none (no result: AmpC no deterg, HCV inh)
CCCCOc1cccc(C(=O)Nc2ccc(NC(=O)c3ccco3)cc2)c1	HCMV inh -78
CCOc1ccccc1-n1c(O)c(C=Nc2ccc(N(CC)CC)cc2)c(=O)[nH]c1=O	HCMV inh -87
Cc1cc2c(c(-c3cnccn3)c1)OC(CNC(=O)c1cc(Cl)ccc1F)C2 (stereo unspecified)	none (no result: AmpC no deterg, AmpC detergent, HCV inh, HCMV inh)
CCN(C)C(=O)c1coc(N2CCN(Cc3cccc(F)c3)C2=O)n1	none (no result: AmpC no deterg, AmpC detergent, HCV inh, FMDV inh)
CCc1nc(Sc2nc(C)cc(C)n2)c2oc3ccccc3c2n1	AmpC detergent inconclusive, HCV inh inconclusive, HCMV inh -86
O=[N+]([O-])c1cc(-c2nc(-c3ccncc3)no2)ccc1Cl	AmpC detergent inconclusive, HCMV inh -64
COc1cccc(C(=O)Nc2ccc(N3CCN(Cc4ccccc4)CC3)cc2)c1	HCV inh inconclusive, HCMV inh inconclusive, FMDV inh inconclusive
COc1ccccc1-c1ccc(C(=O)NCCN2CCOCC2)c(N2CCN(c3ccccc3F)CC2)n1	none (no result: AmpC no deterg, AmpC detergent, HCV inh, HCMV inh)
O=C(NCC1Cc2cccc(-c3cccnc3)c2O1)c1cc(-c2ccccc2)n[nH]1 (stereo unspecified)	none (no result: AmpC no deterg, AmpC detergent, HCV inh, HCMV inh)
Cc1cccc(Cc2nnc(CCC(=O)N(C)C3CCOC3)o2)c1 (stereo unspecified)	HCMV inh -70.2
COc1cc(NC(=O)c2cnc(NCc3ccccc3)nc2C)cc(OC)c1OC	AmpC detergent inconclusive, HCV inh 3.5µM
CN(NS(=O)(=O)c1ccc(Br)cc1)c1nc(C(F)(F)F)nc2ccccc12	HCMV inh -64
Cn1nc(-c2ccccc2F)c2cc(C(=O)NCc3ccc(Cl)cc3)sc21	HCMV inh -71, FMDV inh inconclusive (no result: AmpC no deterg, HCV inh)
Cc1ccc(-n2c(C)cc(/C=N/NC(=O)c3ccc(CN4CCOCC4)cc3)c2C)cc1	HCV inh 10µM, HCMV inh inconclusive, FMDV inh inconclusive
Cc1c(C(=O)NCc2ccc3c(c2)OCCO3)sc(=O)n1Cc1cccc(C(F)(F)F)c1	HCMV inh -79 (no result: AmpC no deterg, AmpC detergent, HCV inh)
COc1cc(OC)c(NC(=O)N2CCCn3nc(C)cc32)cc1Cl	none (no result: AmpC no deterg, HCV inh)
CC(=O)Oc1ccc(Cl)cc1/C=C/c1ccc2ccccc2n1	HCV inh 7.9µM
Cc1cc(N2CCN(C)CC2)nc(-c2ccccc2O)n1	HCV inh inconclusive
Cc1cc(C)cc(NC(=O)Cn2nnc(C(=O)NCc3ccccc3Cl)c2N)c1	HCMV inh -78.6!
O=C(N/N=C/c1ccc[nH]1)c1ccccc1O	HCMV inh -91.8
CCN(CC)S(=O)(=O)c1cc(NC(=O)CNc2cccc(S(=O)(=O)N3CCOCC3)c2)ccc1C	AmpC detergent inconclusive, HCV inh 5.6µM, HCMV inh -85
Cn1c(SCc2cc(=O)n3cc(Br)ccc3n2)nnc1C1COc2ccccc2O1 (stereo unspecified)	none
CCCNC(=O)C1CN(S(=O)(=O)c2ccc(Cl)s2)c2ccccc2O1 (stereo unspecified)	AmpC detergent inconclusive
CC(C)(C)c1ccc(NC(=O)Nc2ccc(F)cc2)cc1	HCV inh 10µM
O=C(Nc1ccc(S(=O)(=O)Nc2ncccn2)cc1)c1ccc(F)c(S(=O)(=O)N2CCOCC2)c1	none
CCCCOC(=O)c1[nH]c2c(c1C)C(=O)CC(c1cc(OC)c(OC)c(OC)c1)C2 (stereo unspecified)	AmpC no deterg 32µM, AmpC detergent inconclusive, HCV inh 2.5µM, HCMV inh -63, FMDV inh 16µM
Cc1ccc(N2CCN(c3ncccc3[N+](=O)[O-])CC2)c(C)c1	HCV inh inconclusive
